Bioassay records (PubChem)
Only some compounds are listed: those with a hit (about 15% of all), similar ones and a draw of the others.
TDP1 cell CPT – growth inhibition of DT40 Tdp1-/-;hTDP1 cells with camptothecin (screen for TDP1 inhibitors); Potency, µM (doses to about 46.2 µM), without a hit: top-dose activity change, negative = growth inhibition, most hits filed as inhibitors; chicken DT40 Tdp1-/-;hTDP1 cells + 20 nM CPT, ATP luminescence, 48 h; 420,000 tested, 12% active; AID 686979; further: nearly all actives have a fitted effect of over 55% in size
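Cell growth measured by CellTiter-Glo luminescence after a minimum 48 h, 37 C compound exposure with 20 nM CPT in Tdp1-knockout DT40 cells stably expressing hTDP1, seeded 400/well; qHTS titration format.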
ALOX12 inh – ALOX12 (human) lipoxygenase inhibition | P18054 | purified 12hLO, xylenol orange hydroperoxide absorbance | Potency, µM (top dose mostly 108 µM), without a hit: top-dose activity change, negative = inhibition, usual class: inhibitors | 580,000 tested, 1.1% active
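Purified human 12hLO (150 nM final) in 25 mM Hepes, 0.01% Triton X-100, pH 7.0 was preincubated 15 min at room temperature with compound. Then 40 uM arachidonic acid was added, 30 min. Hydroperoxide was read by Fe-XO absorbance ratio 573/405 nm.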
RORg inh – ROR gamma (mouse) transcription inhibition. P51450. Drosophila S2 Gal4-RORgamma UAS-luciferase reporter, 20 h. Potency, µM (top dose mostly 53.6 µM), inactives show top-dose activity change, negative = inhibition, usual class: inhibitors. 310,000 tested, 5.4% active. AID 2551; further: nearly all actives have a fitted effect of over 60% in size
Target sequence (P51450 whole entry, looked up, the tested form may be a part): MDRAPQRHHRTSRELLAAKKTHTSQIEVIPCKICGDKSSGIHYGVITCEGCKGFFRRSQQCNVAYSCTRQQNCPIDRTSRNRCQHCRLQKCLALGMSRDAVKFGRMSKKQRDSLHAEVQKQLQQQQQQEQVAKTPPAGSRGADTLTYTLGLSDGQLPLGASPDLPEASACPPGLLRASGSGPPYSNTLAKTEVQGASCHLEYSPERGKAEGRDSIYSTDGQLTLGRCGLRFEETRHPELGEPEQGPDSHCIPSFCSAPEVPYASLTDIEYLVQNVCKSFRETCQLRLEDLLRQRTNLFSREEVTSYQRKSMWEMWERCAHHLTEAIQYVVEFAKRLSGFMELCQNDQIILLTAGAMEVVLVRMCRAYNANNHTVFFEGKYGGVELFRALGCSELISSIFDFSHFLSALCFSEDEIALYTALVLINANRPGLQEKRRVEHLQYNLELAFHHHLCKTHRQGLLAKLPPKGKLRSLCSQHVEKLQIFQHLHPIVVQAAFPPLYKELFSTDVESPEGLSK
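Drosophila Schneider cells stably carrying a metallothionein-driven Gal4 DBD–ROR gamma fusion and a UAS-Photinus luciferase reporter were exposed to compound for 1 hr, then induced with copper sulfate (700 uM final) for 20 hr at ambient temperature before luminescence reading.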
DT40 TDP1 no CPT – qHTS for Inhibitors of human tyrosyl-DNA phosphodiesterase 1 (TDP1): qHTS in cells in absence of CPT | DT40 Tdp1-/- hTDP1 cells, no CPT, ATP luminescence, 48 h | Potency, µM (doses to about 46.2 µM), for inactives: top-dose activity change, negative = growth inhibition, actives largely listed as inhibitors | 420,000 tested, 15% active; further: nearly all actives have a fitted effect of over 55% in size
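Stably hTDP1-transfected Tdp1-null chicken DT40 cells were treated with library compounds minus camptothecin and grown for at least 48 hr at 37 °C, after which cellular ATP was quantified by luminescence.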
Gal4-VP16 FLuc – counter-screen for ROR gamma inhibitors: Gal4-VP16 reporter; 310,000 tested, 3.5% active; Drosophila S2 Gal4-VP16 UAS-luciferase, luminescence, 20 h; Potency, µM (highest dose often 53.6 µM), without a hit: at the top dose activity, negative = inhibition, actives largely listed as inhibitors;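 further: Gal4-VP16 expression switched on by copper sulfate through the metallothionein promoter; nearly all actives have a fitted effect of over 50% in size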
ELG1 repair inh – ELG1-dependent DNA repair inhibition; HEK293T ELG1-luciferase reporter, luminescence, 16 h; DNA damage induced by 5-fluorouridine; Potency, µM (doses to about 46.1 µM), without a hit: top-dose activity change, negative = inhibition, usual class: inhibitors; 330,000 tested, 2.3% active; AID 504467; further: nearly all actives have a fitted effect of over 55% in size
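5-Fluorouridine DNA damage + compound/DMSO, 2,000 cells/well, 16 h, 37 °C/5% CO2. ONE-Glo, 30 min RT, luminescence. Readout = decrease in reporter signal.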
Numbers without * were called inactive; i = inactive; ? = inconclusive; / = no result given; [ ] = another dose, or the depositor's remark. The call rests on the fitted dose curve; in most records, active means well fitted curve in the direction sought with a large enough effect; inconclusive means small, poorly fitted or top-dose-only effect, or another doubt; inactive means no such curve, though single readings can be large; an effect the other way counts as inactive or inconclusive. On the % scale 0 is the no-effect control and ±100 the full control effect; potency means the concentration at half of the fitted maximal effect.

SMILES	TDP1 cell CPT	ALOX12 inh	RORg inh	DT40 TDP1 no CPT	Gal4-VP16 FLuc	ELG1 repair inh
C[C@H]1[C@@H](NS(=O)(=O)c2cn(C)cn2)CC[C@@]23CCCN2C(=O)CCC[C@@H]13	/	3%	/	/	/	/
COc1cccc(NC(=O)Cn2c(C)cc3nc4n(c(=O)c32)CCC4)c1	/	25%	/	/	/	/
O=C(COc1ccc(Cl)cc1Cl)NC(=S)Nc1ccccc1C(=O)O	/	/	18%	/	-10%	29%
COc1ccc(O)c(C(=O)c2cnc3nc4ccccc4n3c2)c1	15µM*	?	?	21µM*	3%	?
Cc1cccc(CSc2nc3c(sc4ccccc43)c(=O)n2CCC(=O)NC(C)C)c1	4.6µM*	-29%	/	12µM*	/	/
O=C(CSc1nc(-c2ccco2)cc(C(F)(F)F)n1)N1CCN(c2cccc(Cl)c2)CC1	?	0%	?	23µM*	-14%	?
COc1cccc(-c2cnc3c(NC(C)=O)cc(-c4cccc(C(=O)NCCN(C)C)c4)cn23)c1	?	0%	/	18µM*	/	/
O=C(Cc1ccccc1Cl)NNC(=O)C1CCCCC1	/	57%	/	/	/	/
CCOC(=O)c1cccc(NC(=O)CCn2c(-c3ccc(F)cc3)cc(C(=O)OCC)c2C)c1	21µM*	-29%	/	13µM*	/	/
Cc1ccc(S(=O)(=O)NCCNC(=O)c2cn(C)c3ccccc23)cc1	/	16%	/	/	/	/
COC(=O)COc1nc(-c2ccco2)c2c(c1C#N)CCC2	/	-13%	/	/	/	/
Cc1ccc(N=C2C(=O)Nc3ccccc32)cc1	-5%	0%	0%	4%	3%	21%
Cc1ccc(SCCC(=O)NCCC(C)C)cc1	/	-4%	/	/	/	/
CS(=O)(=O)N1CCN(c2ccc(NC(=S)NC(=O)c3ccc4c(c3)OCO4)cc2)CC1	-16%	?	-34%	?	-5%	-2%
CCOC(=O)C1(CCOc2ccccc2)CCN(Cc2cccc(-n3cccn3)c2)CC1	16µM*	-9%	40%	16µM*	-14%	?
O=C1CCCc2ccccc2N1Cc1c(Cl)cccc1Cl	-24%	7%	1.8µM*	?	?	0%
CCN(CC)CCSc1nc2ccccc2c(=S)n1-c1ccccc1	?	?	-40%	23µM*	-2%	20%
CCCN(CC1CCOC1)S(=O)(=O)c1ccc(C)cc1C (configuration not stated)	/	29%	/	/	/	/
Cc1ccc(SCCNC(=S)Nc2ccc(F)cc2)cc1	/	50µM*	/	/	/	/
COCCn1cnc2c1c(=O)n(Cc1ccccc1)c(=O)n2CC(C)C	/	-1%	/	/	/	/
COc1ccc(OC)c(NC(=O)Cn2cnc3ccc(S(=O)(=O)N4CCC(C)CC4)cc3c2=O)c1	23µM*	-16%	/	?	/	/
COc1ccc(OC)c(N2CC(O)(c3cccs3)[N+]3=C2SCCC3)c1 (configuration not stated)	-10%	7%	0%	-13%	-10%	1%
CC(C)NS(=O)(=O)c1ccc(NC(=O)CCc2ncc(-c3ccc(F)cc3F)o2)cc1	/	26%	/	/	/	/
O=C(Nc1nc(-c2ccc(S(=O)(=O)N3CCCC3)cc2)cs1)c1cccs1	?	2%	17%	15µM*	13%	8.2µM*
CN(C)C(=O)C1C2NC(=S)N(c3cccc(Cl)c3)C1(C)Oc1ccc(Cl)cc12 (configuration not stated)	-17%	?	10µM*	-24%	?	12%
SMILES	TDP1 cell CPT	ALOX12 inh	RORg inh	DT40 TDP1 no CPT	Gal4-VP16 FLuc	ELG1 repair inh
COC(=O)[C@]12CCCCC=C1N(CCC1=CCCCC1)C(=O)[C@H](CC(=O)NCc1cccs1)C2	?	2%	/	16µM*	/	/
CCC(CC)NC(=O)c1cnc2cc(C)nn2c1	/	72%[176 µM]	/	/	/	/
O=C(CSCc1cnn(-c2ccccc2)c1-n1cccc1)N1CCN(Cc2ccccc2)CC1	?	-28%	5%	13µM*	2%	?
Nc1nc2ccccc2n1Cc1ccc(Cl)c(Cl)c1	?	-5%	-19%[1.91 µM]	?	-28%	-18%
COCCNC(=O)c1cc2c(-c3ccc(Cl)cc3)nn(C)c2s1	?	0%	-4%	?	-2%	?
Clc1ccc(CON/C=N/c2ncnc3sccc23)c(Cl)c1	13µM*	-9%	-4%	10µM*	?	-26%
Cc1nc(-c2ccccc2)sc1C(=O)/C=C/c1ccc(Cl)cc1	15µM*	0%	7%	23µM*	-4%	14%
COc1ccc(CN2CCCC3(C2)C(=NC2CCCCC2)NC(=O)N3c2cc(F)cc(F)c2)cc1 (configuration not stated)	/	17%[6.33 µM]	/	/	/	/
Cc1ccccc1Cn1c(Cc2ccccc2)nc2ccccc21	?	-3%	5.6µM*	18µM*	?	-7%
Cc1ccc(O)c(-c2cc(-c3cccc(Br)c3)n[nH]2)c1	?	?	-2%	?	-17%	?
O=C(C[C@@H]1C/C=C\CC[C@@H](Cc2ccc(F)cc2)C(=O)OC[C@@H](Cc2ccccc2)NC1=O)NCCO	15µM*	?	/	?	/	-4%
O=C(c1ccccc1)c1ccc(OCCOCCN2CCN(Cc3ccccc3)CC2)cc1	23µM*	?	-5%	21µM*	1%	?
Cc1ccccc1NC(=O)CSc1ccc(N2CCC(C(=O)N3CCCCC3)CC2)nn1	/	0%	/	/	/	/
O=C(CSc1nnc(-c2ccccc2)n1Cc1ccco1)NCc1ccc2c(c1)OCO2	-13%	0%	10%	-19%	0%	16µM*
CCOC(=O)c1c(NC(=S)NNS(=O)(=O)c2ccc(Br)cc2)sc2c1CCCCC2	-2%	32µM*	16%	-26%	6%	?
Cc1nc2ccccc2n1CC(=O)NC1CCCC1	-9%	-1%	28%	-18%	2%[10 µM]	-29%
COc1cc2c(cc1OC)C(COc1ccc3c(C)cc(=O)oc3c1)N(C(=O)c1cccc(OC)c1OC)CC2 (configuration not stated)	?	2%	/	23µM*	/	/
Cc1nc(-c2ccccc2)sc1C(=O)Nc1ccc2[nH]c(=O)[nH]c2c1	/	-53%	/	/	/	/
COc1ccc(CNC(=O)c2c(N)n(CCCN3CCOCC3)c3nc4ccccc4nc23)cc1	?	?	?	?	?	21µM*
COC(=O)CNC(=O)N1CCC(N2CC3CC(C2)[C@H]2CCCC(=O)N2C3)CC1 (some centres not stated)	/	35%	/	/	/	/
Cc1cnc(C(=O)Nc2ccc(F)cc2)cn1	1%	-3%	1%	-18%	-6%	?
C#CCN(C)Cc1nc(C2(O)CCN(C(=O)NCCC)CC2)cs1	/	15%[176 µM]	/	/	/	/
